# Experimental data published in PubChem BioAssay (NCATS).
# Inconclusive results are not listed. Calls of active or inactive are those of the source. Unless noted, the call rests on the fitted dose curve; in most records, active means well fitted curve in the direction sought with a large enough effect; inconclusive means small, poorly fitted or top-dose-only effect, or another doubt; inactive means no such curve, though single readings can be large; an effect the other way counts as inactive or inconclusive.
# Assays:
# [1] = tested on: Zika virus NS2B-NS3 protease (linked); assay: 384 well plate NINDS AMC confirmatory qHTS for Zika virus inhibitors (AID 1347163); further: potency means the concentration at half of the fitted maximal effect; nearly all actives have a fitted effect of over 50% in size
# How it was run: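 Enzyme (5, 30 or 60 nM final) first met test compounds for ~15 min. The AMC-tagged peptide Ac-VKTGKR-AMC followed at 30 microM. Fluorescence was then recorded at 25 min and scaled against no-enzyme and no-inhibitor wells.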
# [2] = tested on: Zika virus NS2B-NS3 protease (linked construct); assay: 384 well plate NINDS Rhodamine confirmatory qHTS for Zika virus inhibitors (AID 1347164); further: potency means the concentration at half of the fitted maximal effect; nearly all actives have a fitted effect of over 65% in size
# How it was run: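 Cleavage of Ac-LKRR-Rhodamine 110 (10 microM final) by linked protease (final 5, 30 or 60 nM) was followed as fluorescence at 485/538 nm after 25 min, room temperature, dark. Compounds preincubated ~15 min.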
# [3] = target: Glutathione peroxidase 1 (Homo sapiens) (UniProt P07203); assay: Primary qHTS Assay for Inhibitors of Recombinant Selenoprotein Glutathione Peroxidase 1 (GPX1) (AID 1845191); further: on the % scale 0 is the no-effect control and ±100 the full control effect; nearly all actives have a fitted effect of over 65% in size
# Sequence of Glutathione peroxidase 1 (Homo sapiens) (P07203 whole entry, looked up): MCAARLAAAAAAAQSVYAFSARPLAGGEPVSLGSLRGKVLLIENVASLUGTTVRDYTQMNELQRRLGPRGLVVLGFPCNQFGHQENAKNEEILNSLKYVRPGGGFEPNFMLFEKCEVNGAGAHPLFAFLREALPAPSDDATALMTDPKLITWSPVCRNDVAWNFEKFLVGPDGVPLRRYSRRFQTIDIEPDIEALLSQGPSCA
# How it was run: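 NADPH consumption tracked by fluorescence at 340/450 nm between t=0 and t=15 min, room temperature. Final mix: 10 nM GPX1, 100 nM glutathione reductase, 1 mM GSH, 0.5 mM NADPH, 0.5 mM cumene hydroperoxide, 0.01% BSA; 30 min compound–enzyme preincubation.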
# [4] = qHTS drug screen for cell cycle checkpoint inhibitors in PARPi-resistant BRCA-mutant ovarian cancer cell lines. (AID 1963452; calls by dose curve); conditions: PEO1/OlaR viability, CellTiter-Glo luminescence, 96 h, stronger effect = lower value
# How it was run: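 PEO1, PEO4 and PEO1/OlaR ovarian cancer cells, 600 per well, exposed 96 h at 37C to a dilution series. Viability read by CellTiter-Glo luminescence, normalized to DMSO and empty wells; activity summarized as Z-AUC.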
# [5] = qHTS assay to identify inhibitors of the type 1 interferon - major histocompatibility complex class I in skeletal muscle: Counter screen cell viability and HiBit confirmation (AID 1347412); conditions: iHSKM muscle cells + IFN-b, HiBiT or CellTiter-Glo, 24 h, at 45.9 µM (top of the series); further: on the % scale 0 is the no-effect control and ±100 the full control effect; nearly all actives have a fitted effect of over 60% in size
# How it was run: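 Human myoblast knock-in line, 4.0 ng/ml IFN-beta stimulation, 24 h compound treatment. Endpoints: HiBiT lytic luminescence (HLA-B level) and CellTiter Glo (ATP). Dosing 12 concentrations, 3-fold steps, 46 uM highest final.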
# [6] = tested on: Zika virus NS2B-NS3 protease (linked construct); assay: Primary screen NINDS Rhodamine qHTS for Zika virus inhibitors (AID 1347160); further: nearly all actives have a fitted effect of over 55% in size; further: potency means the concentration at half of the fitted maximal effect
# How it was run: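 Aprotinin served as in-plate control. Conditions: 25 nM linked NS2B-NS3, pH 8.0 Tris buffer, titrated compounds, 15 min preincubation and 15 min reaction with 1.5 microM Rhod110 substrate at room temperature.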
# [7] = COV-362 Cancer Cell Toxicity qHTS against the NCATS CANVASS Library (AID 1347352); further: potency means the concentration at half of the fitted maximal effect; on activity change, negative = cytotoxicity: on the % scale 0 is the no-effect control and ±100 the full control effect
# How it was run: (§1)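 1000 cells/well, 4 h pre-incubation 37 °C/5% CO2; 11-pnt titration; 72 h; CellTiter-Glo 15 min RT, luminescence.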
# [8] = UWB1.289-WTBRCA1 Cancer Cell Toxicity qHTS against the NCATS CANVASS Library (AID 1347354)
# How it was run: as §1
# [9] = SDT Cancer Cell Toxicity qHTS against the NCATS CANVASS Library (AID 1347365); further: nearly all actives have a fitted effect of over 60% in size; further: potency means the concentration at half of the fitted maximal effect;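 on activity change, negative = cytotoxicity: SDT canine glioma cells 500 per well in 1536 well plates; on the % scale 0 is the no-effect control and ±100 the full control effect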
# How it was run: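 Luminescent ATP read-out (CellTiterGlo) after 72 hr compound exposure of dog glioma SDT cells, 500 per well. Eleven-point titrations; bortezomib titration run alongside as control.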
# [10] = qHTS for Inflammasome Signaling Inhibitors: IL-1-beta AlphaLISA screen against the NCATS CANVASS Library (AID 1347379);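 further: human THP-1 cells primed with LPS then triggered with ATP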;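 on activity change, negative = inhibition: secreted IL-1B measured as AlphaLISA emission at 615 nm; on the % scale 0 is the no-effect control and ±100 the full control effect; lower signal means less IL-1B release which is the wanted effect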
# How it was run: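 THP-1, 1 hr compound pre-incubation, then LPS 250 ng/mL + ATP 1.25 mM (final); 16 hr total with compound; IL-1B AlphaLISA, ex 680/em 615 nm; 11-point qHTS, up to 57.5 uM final.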
# [11] = Vero-766 cells viability qHTS against the NCATS CANVASS Library: Counterscreen for Zika virus inhibition assay (AID 1347394); further: nearly all actives have a fitted effect of over 60% in size; further: potency means the concentration at half of the fitted maximal effect; on activity change, negative = cytotoxic: on the % scale 0 is the no-effect control and ±100 the full control effect
# How it was run: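 Counterscreen for toxicity: Vero 766 cells exposed 72 h to an 11-point compound series, viability by CellTiter-Glo.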
# [12] = qHTS for Antimalaria activity screened against the NCATS CANVASS Library (AID 1347380); further: nearly all actives have a fitted effect of over 40% in size; further: potency means the concentration at half of the fitted maximal effect;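 on activity change, negative = inhibition: Plasmodium falciparum strain Dd2 asexual parasites grown in red blood cells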
# How it was run: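 SYBR Green fluorescence (ex 485, em 535 nm) read after saponin/Triton lysis and 18 h further incubation; Dd2 asexual blood-stage parasites, 72 h compound exposure, 11-pt concentration series, 2.5% hematocrit, 0.3% parasitemia.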
# [13] = J3T Cancer Cell Toxicity qHTS against the NCATS CANVASS Library (AID 1347371)
# How it was run: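 Dog glioma J3T, 500 cells/well; cpd 11-pt qHTS; 72 hr, 37C/5% CO2; CellTiterGlo ATP luminescence readout.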
# [14] = Confirmatory screen NINDS Rhodamine qHTS for Zika virus inhibitors (AID 1347161); further: potency means the concentration at half of the fitted maximal effect; nearly all actives have a fitted effect of over 60% in size
# How it was run: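 qHTS dose-response: 25 nM linked protease, pH 8.0 Tris/Tween buffer, cpd titration, 15 min RT preinc, 1.5 microM Rhod110 peptide, 15 min reaction (~15% conversion), Ex480/Em540; 4-parameter Hill fit.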
# [15] = target: Cytochrome P450 3A4 (Homo sapiens) (UniProt P08684); assay: qHTS Assay for Activators of Cytochrome P450 3A4 (AID 885); further: nearly all actives have a fitted effect of over 65% in size
# Sequence of Cytochrome P450 3A4 (Homo sapiens) (P08684 whole entry, looked up): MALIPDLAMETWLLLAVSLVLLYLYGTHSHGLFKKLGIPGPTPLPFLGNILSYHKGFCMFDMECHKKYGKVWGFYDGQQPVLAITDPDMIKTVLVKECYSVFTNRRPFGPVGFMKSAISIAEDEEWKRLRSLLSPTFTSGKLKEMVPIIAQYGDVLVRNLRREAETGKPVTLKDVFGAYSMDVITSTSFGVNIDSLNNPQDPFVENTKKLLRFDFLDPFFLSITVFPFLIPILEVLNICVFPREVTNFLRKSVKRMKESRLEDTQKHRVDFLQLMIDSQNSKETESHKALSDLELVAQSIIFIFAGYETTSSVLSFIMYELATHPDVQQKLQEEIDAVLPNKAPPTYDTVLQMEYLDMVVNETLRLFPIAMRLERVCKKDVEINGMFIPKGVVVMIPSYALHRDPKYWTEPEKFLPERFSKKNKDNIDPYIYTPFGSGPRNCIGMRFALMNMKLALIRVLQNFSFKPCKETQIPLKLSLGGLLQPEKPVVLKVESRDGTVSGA
# How it was run: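 CYP3A4 activity: Luciferin-PPXE O-dealkylation, 25uM substrate, 200mM KPO4, RT throughout. Read-out is luciferase luminescence; higher values reflect activation.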
# [16] = Confirmation and Secondary Assay for Modulators of Hemoglobin Beta Chain Splicing at IVS2 654 locus (AID 910);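 further: HeLa cells stably carrying EGFP split by mutant beta-globin IVS2-654 intron; % of control where 0% means no effect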
# How it was run: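 Readout: per-well total peak green fluorescence (488 nm ex, 500–520 nm em) from objects 5–250 µm, reflecting correct splicing of an EGFP-654 reporter. Compounds were applied for 2 days at 37 °C to overnight-plated HeLa EGFP-654 cells; controls were DMSO and 500 nM IVS2-654 PNA.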
# [17] = Confirmation and Secondary Assay for Modulators of Hemoglobin Beta Chain Splicing at IVS2 705 locus (AID 930);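 further: HeLa cells stably expressing the EGFP-705 splicing reporter; GFP fluorescence per well restored by corrected splicing of the IVS2-705 intron in EGFP; % of control where 0% means no effect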
# How it was run: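 Read-out: total peak GFP fluorescence per well (488 nm excitation, 500-520 nm emission) by laser-scanning cytometry. Cells: HeLa EGFP-705 splicing reporter, 2 days compound exposure in Optimem/2% FCS.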
# [18] = qHTS for inhibitors of Wild type Zika virus screened against the NCATS CANVASS Library (AID 1347396);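 further: ATP luminescence of surviving cells so rescue from viral cell killing; on the % scale 0 is the no-effect control and ±100 the full control effect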
# How it was run: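 Vero 766 cells, 1000/well, o/n attach; cpds pin-transferred (11-pt qHTS); WT Zika added; 72 h, 37C, 5% CO2; CellTiter Glo lumi. Uninfected + vehicle = 100% inhibition.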
smiles,measurement,setting,value
COc1cc(C(=O)O)ccc1NC(=O)[C@@H]1N[C@@H](CC(C)(C)C)[C@](C#N)(c2ccc(Cl)cc2F)[C@H]1c1cccc(Cl)c1F,Potency,[1],31.6 µM (active)
same,Potency,[2],5.62 µM (active)
same,Potency,[3],inactive
same,Z-AUC,[4],2.81 (inactive)
same,Z-AUC,[4]; measured here: PEO1 parental Z-AUC,1.51
same,Z-AUC,[4]; measured here: PEO4 Z-AUC,1.24
same,"activity change, negative = inhibition",[5]; HiBiT,-14.1% (inactive)
same,"activity change, negative = inhibition",[5]; Viability,-6.71% (inactive)
COC(=O)C1=C[C@]23C[C@@H](C)CC[C@@H]2[C@@]2(C)CC[C@@H](C(C)C)[C@@](O)(O3)[C@@H]12,Potency,[6],44 µM (active)
CC(CCC[C@]1(C)C(=O)C=C[C@@]23C[C@]4(C)O[C@@H](C[C@@H]4[C@H]2O)C31)C(=O)O (some centres undefined),Potency,[7],inactive
same,Potency,[8],inactive
same,Potency,[9],inactive
same,Potency,[10],inactive
same,Potency,[11],inactive
Cc1cc(C)c(O)c(C(=O)CC2CC(=O)NC(=O)C2)c1,Potency,[6],inactive
same,Potency,[9],1.32 µM (active)
same,Potency,[10],inactive
same,Potency,[12],2.98 µM (active)
COc1ccc([C@@H]2CC(=O)c3c(cc(O)c(C/C=C(\C)CCC=C(C)C)c3O)O2)cc1,Potency,[6],7.2 µM (active)
same,"activity change, negative = cytotoxicity",[7],1.08% [at 7.64 µM] (inactive)
same,"activity change, negative = cytotoxicity",[9],0.771% [at 9.19 µM] (inactive)
same,outcome,[13],inactive [at 9.19 µM]
same,outcome,[10],inactive [at 11.5 µM]
same,"activity change, negative = cytotoxic",[11],-18.7% [at 9.19 µM] (inactive)
COC(=O)c1cc2cc3c(c(O)c2c(=O)o1)OC1(CC3)CC2=C(O1)C(=O)c1c(O)c(OC)cc(OC)c1C2=O (centres undefined),Potency,[6],2.47 µM (active)
same,Potency,[13],inactive
same,Potency,[12],inactive
O=C(OC[C@H]1O[C@@H](OC(=O)c2cc(O)c(O)c(O)c2)[C@H](OC(=O)c2cc(O)c(O)c(O)c2)[C@@H](OC(=O)c2cc(O)c(O)c(O)c2)[C@@H]1OC(=O)c1cc(O)c(O)c(O)c1)c1cc(O)c(O)c(O)c1,Potency,[6],0.877 µM (active)
same,Potency,[13],inactive
same,Potency,[10],inactive
CCCCc1nn2c(=O)cc(COC(=O)c3ccc(NC(=O)c4ccccc4Cl)cc3)nc2s1,Potency,[14],44.7 µM (active)
O=C1CC(c2ccc(O)cc2)Oc2cc(O)cc(O)c21 (centres undefined),Potency,[15],inactive
same,outcome,[16],inactive
same,outcome,[17],inactive
same,Potency,[7],inactive
same,Potency,[8],inactive
same,Potency,[13],inactive
same,Potency,[10],inactive
same,Potency,[11],inactive
same,outcome,[18],inactive
CC[C@H](O)CCCCC[C@@H]1NC(=O)[C@H]2CCCCN2C(=O)[C@H]([C@H](C)CC)NC(=O)[C@H](Cc2cn(OC)c3ccccc23)NC1=O,Potency,[6],15.6 µM (active)
same,Potency,[12],1.49 µM (active)
same,Potency,[11],6.6 µM (active)
C/C(=C\[C@H](C)C(=O)/C=C/CC1CC(=O)NC(=O)C1)[C@@H]1OC(=O)/C=C/CC/C=C/C[C@@H](O)[C@@H]1C,Potency,[6],31.1 µM (active)
same,Potency,[7],2.36 µM (active)
same,Potency,[9],0.662 µM (active)
same,Potency,[10],6.11 µM (active)
same,Potency,[11],inactive
C/C(=C\[C@H](C)C(=O)CCCC1CC(=O)NC(=O)C1)[C@@H]1OC(=O)/C=C/CC/C=C/[C@H](O)[C@@H](O)[C@@H]1C,Potency,[6],49.3 µM (active)
same,Potency,[9],0.264 µM (active)
same,Potency,[12],5.29 µM (active)
same,outcome,[18],inactive
Oc1ccc(C2Oc3cc(O)c4c(c3[C@@H]2c2cc(O)cc(O)c2)[C@H]2C(c3ccc(O)cc3)c3c(O)cc5c(c3[C@H]2C4c2ccc(O)cc2)[C@H](c2cc(O)cc(O)c2)C(c2ccc(O)cc2)O5)cc1 (some centres undefined),Potency,[6],15.6 µM (active)
same,Potency,[9],9.35 µM (active)
